CHT allo act = human CHT allosteric activation | CHT-expressing cells, membrane potential dye, choline EC20; stronger effect = higher value; LV-AA mutant CHT in HEK293 cells | AID 488977 | 310,000 compounds, 0.49% hits | Q9GZV3 | B-score at 10 µM;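 active = initial fluorescence not abnormally high and integrated response B-score, plate-corrected, over 3 SD above library mean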
Target sequence (Q9GZV3 whole entry, looked up): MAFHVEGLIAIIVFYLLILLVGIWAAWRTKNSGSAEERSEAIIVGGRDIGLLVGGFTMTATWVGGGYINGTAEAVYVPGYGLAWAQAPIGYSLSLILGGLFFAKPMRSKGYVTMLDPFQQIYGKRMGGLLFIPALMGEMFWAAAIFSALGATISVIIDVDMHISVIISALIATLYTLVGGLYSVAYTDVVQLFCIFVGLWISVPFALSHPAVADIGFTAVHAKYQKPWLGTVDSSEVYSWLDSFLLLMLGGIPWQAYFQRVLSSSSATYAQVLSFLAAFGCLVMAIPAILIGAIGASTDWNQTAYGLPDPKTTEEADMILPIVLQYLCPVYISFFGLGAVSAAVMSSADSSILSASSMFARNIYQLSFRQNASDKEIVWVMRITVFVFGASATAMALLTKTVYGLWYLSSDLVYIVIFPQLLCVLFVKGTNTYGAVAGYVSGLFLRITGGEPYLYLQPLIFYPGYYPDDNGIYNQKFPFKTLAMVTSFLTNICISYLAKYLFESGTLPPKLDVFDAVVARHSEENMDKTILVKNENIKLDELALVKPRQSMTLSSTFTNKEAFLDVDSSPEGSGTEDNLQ
NALP1 yeast inh = blocks the NALP1 inflammasome reconstituted in yeast; S. cerevisiae NALP1/ASC/caspase-1 growth, X-gal OD620, 72 h; inhibition, % at 10 µM; 280,000 compounds, 0.61% hits; AID 2071; in the data active = inhibition mostly above about 24%, no sharp cut-off; inactive = mostly below about 32%
SUMO Mot1 rescue = blocks SUMOylation pathway, rescuing yeast Mot1-301 growth | S. cerevisiae Mot1-301 growth rescue, ATP luminescence, 38.5C; percent above DMSO median, 100 means doubled | growth rescue, % at 18.8 µM | 320,000 compounds, 1% hits | AID 2716;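 active = every valid replicate shows activation above 250% relative to neutral control wells; inactive = the rest, any valid replicate at or below 250%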
CHT inh = inhibitors of human choline transporter CHT; Q9GZV3; CHT-expressing cells, membrane potential dye, choline response; stronger effect = lower value; B-score at 10 µM; 310,000 compounds, 0.86% hits; AID 488975;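 active = B-score over 3 SD under the library average, and starting fluorescence ratio not unusually high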;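 also: choline stimulus applied at its EC90 after an EC20 pre-addition; B-score computed on integrated fluorescence ratio after choline addition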
Bfl-1 A1 inh = inhibitors of the anti-apoptotic protein A1, read as caspase activation; MEF A1-2A-BIM cells, Caspase-Glo 3/7 luminescence, 3 h; percent of clofoctol response, vehicle zero; caspase activation, % (test concentration not listed); 330,000 compounds, 0.066% hits;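 active = over half of replicate activation scores above 10%, or exactly half above 10 with the replicate mean above 10; inconclusive = replicate mean below 10 yet half the replicates above 10; inactive = over half of replicates below 10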
NLRP3 yeast inh = blocks the NALP3 inflammasome reconstituted in yeast; Yeast reconstituted NLRP3/ASC/caspase-1, beta-gal luminescence, 24 h; inhibition, % at 10 µM; 330,000 compounds, 0.39% hits;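 active = inhibition of 50% or more; inactive = inhibition below 50%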
CHT act confirm = confirmation of human choline transporter (CHT) activators; 2,500 compounds, 91% hits; shares compounds with CHT allo act; activation, % at 10 µM; AID 504833; CHT-expressing cells, membrane potential dye fluorescence (FDSS); % of choline EC20–EC90 response window; HEK293 expressing CHT LV-AA mutant; choline added at its EC20;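 active = primary screen active, with duplicate mean activation above negative control mean plus 3 SD, cut at about 11% in these data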
HEK293 MP dye = activity in parental HEK293 cells lacking CHT | shares compounds with CHT allo act | membrane potential dye fluorescence (FDSS); measured after EC20 choline addition | ratio readout change at 10 µM, hits read low | 2,500 compounds, 62% hits | AID 623908;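 active = duplicate-averaged ratio beyond 3 SD from buffer wells, up or down, though filed actives are nearly all decreases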
Numbers stand for hits; . = inactive; ? = inconclusive; / = not tested or not shown. An excerpt weighted towards active compounds, which were near 3% of everything screened.

SMILES | CHT allo act | NALP1 yeast inh | SUMO Mot1 rescue | CHT inh | Bfl-1 A1 inh | NLRP3 yeast inh | CHT act confirm | HEK293 MP dye
Cc1cc(C)nc(CCNC(=O)CC2C(=O)NCCN2Cc2ccccc2)n1 (configuration not stated) | . | . | . | . | . | . | / | /
O=C(CC1C=Cc2ccccc2N1C(=O)c1ccccc1)c1ccccc1 (configuration not stated) | 10.5 | . | . | . | . | . | 25.8 | .
CCN(c1ccccc1C(=O)O)S(=O)(=O)c1ccc2[nH]c(=O)[nH]c2c1 | . | . | . | . | . | . | / | /
Cc1cccc2c(=O)cc(C)n(CC(=O)N3CCCCC3)c12 | 7.6 | . | . | . | . | . | 62 | -70
CC(C)C[C@H]1CN=C(Nc2ccccc2)N1CC1CCC(C(C)(C)C)CC1 (some centres not stated) | 28.5 | / | . | . | . | . | 59.0 | .
O=[N+]([O-])c1ccc(S(=O)(=O)Nc2ccc(-c3ccc(N4CCCC4)nn3)cc2)cc1 | . | / | . | . | . | . | 15.1 | .
NC(=O)C1CCN(C(=O)/C(=C/c2ccccc2)NC(=O)c2ccccc2)CC1 | . | . | . | . | . | . | / | /
O=C(C1=C[C@@H](c2coc3ccccc3c2=O)C[C@@H](OCc2ccc(CO)cc2)O1)N1CCN(Cc2ccc3c(c2)OCO3)CC1 | . | . | . | . | . | . | / | /
CN1CCN(c2nc(-c3cccs3)nc3ccccc23)CC1 | . | . | . | . | . | . | 39 | -65
CCC(C)n1c(=N)c(C#N)cc2c(=O)n3cccc(C)c3nc21 (configuration not stated) | 7 | . | . | . | . | . | 41 | -53
Cc1cc(C)c(S(=O)(=O)N2CCN(S(=O)(=O)N3CCOCC3)CC2)c(C)c1 | . | . | . | . | . | . | / | /
COc1ccc(NC(=O)Cn2ccc3c(OC)cccc3c2=O)cc1 | . | / | . | . | . | . | . | .
CCOc1ccccc1C(=O)Nc1cc2c(cc1N1CCCC1)n(CC)c(=O)n2CC | . | . | . | . | . | . | 50.6 | .
COc1ccc(S(=O)(=O)NCc2ccc(C(=O)O)cc2)cc1 | . | . | . | . | . | . | / | /
CC1CCN(C(C)C(=O)Nc2ccccc2-c2ccccc2)CC1 (configuration not stated) | . | . | . | . | . | . | / | /
CCOC(=O)c1cnn(-c2sc(C(=O)OCC)c(C)c2C(=O)OCC)c1N | 6.6 | / | . | . | . | . | . | .
c1ccc(CN2c3ccccc3-c3nc4ccccc4n3C2c2ccccn2)cc1 (configuration not stated) | 6.42 | . | . | . | / | . | 52.2 | .
COc1ccc(NC(=O)c2sc3nc(-c4cccnc4)ccc3c2N)cc1 | . | / | . | . | . | . | / | /
O=C(NCC(c1ccco1)N1CCc2ccccc21)c1ccccc1Cl (configuration not stated) | 9.36 | / | . | . | . | . | 29.2 | .
CCS(=O)(=O)C1=NSC2=NC(=O)/C(=C\c3ccc(OC(=O)c4ccco4)cc3)C(=N)N21 | . | . | . | . | . | . | / | /
COc1cccc(-c2ncc3ccccc3c2COC(=O)c2ccc(F)cc2)c1 | / | / | . | / | . | . | / | /
COc1cc(-c2noc(C)c2C#Cc2ccccn2)cc(OC)c1OC | 9.48 | . | . | . | . | . | 30.3 | .
O=C(O)CCCNS(=O)(=O)Cc1ccccc1 | . | . | . | . | . | . | / | /
CN(C(=O)COC(=O)c1cncc(Br)c1)C1CCCCC1 | / | / | . | / | . | . | / | /
CC(C)=CC(=O)N1CCC(N2CCC(C(=O)N3CCOCC3)CC2)CC1 | . | . | . | . | . | . | / | /
SMILES | CHT allo act | NALP1 yeast inh | SUMO Mot1 rescue | CHT inh | Bfl-1 A1 inh | NLRP3 yeast inh | CHT act confirm | HEK293 MP dye
Cc1ccc(C)c(CSc2nnc(-c3cccs3)n2Cc2ccco2)c1 | 7.14 | . | . | . | . | . | 60.2 | .
C=CCSc1nc2sc3c(c2c(=O)[nH]1)CCC3 | . | . | . | . | . | . | / | /
FC(F)(F)COc1nc(OCC(F)(F)F)nc(N2CCN(c3ccccc3)CC2)n1 | 7.1 | . | . | . | . | . | 31 | .
COc1ccc(O)c(C(=O)c2cnn(C(=O)c3ccc(C)cc3)c2)c1 | / | / | . | / | . | . | / | /
COc1ccc2c(c1)N1CCN=C1N2C | 8.9 | . | . | . | . | . | 65 | -65
CC(C)Cn1c(/C=C/c2ccccc2)nc2ccccc21 | . | . | . | . | . | . | 23 | .
CCCc1c(CC)c(=N)c2ccccc2n1C | 7.5 | . | . | . | . | . | 64 | -58
COCc1cc(=O)n2[nH]c(C)cc2n1 | . | . | . | . | . | . | / | /
CCOC(=O)c1cnc2ccc(C(=O)OC)cc2c1Nc1ccc(C(=O)O)cc1 | 8.88 | . | . | . | . | . | 63.1 | -63.2
Cc1ccccc1CS(=O)(=O)Cc1ccc(C(=O)NCC2CCCO2)o1 (configuration not stated) | . | . | . | . | . | . | / | /
CCCCCCCC[n+]1c(C)n(-c2ccccc2)c2ccc(NC(C)=O)cc21 | 10.1 | . | . | . | . | . | 78.2 | -32.7
CCc1ccc(S(=O)(=O)Nc2cc3c(cc2N2CCOCC2)n(C)c(=O)c(=O)n3C)cc1 | 7.23 | . | . | . | . | . | 55.5 | -46.7
CC(=O)c1cccc(NC(=O)N2C3CCCC2CC(NC(=O)C2CC2)C3)c1 (configuration not stated) | . | . | . | . | . | . | / | /
Cc1cccc(NC(=O)CSCC(=O)Nc2sccc2C#N)c1 | . | / | . | . | . | . | / | /
O=c1[nH]cnc(O)c1C(c1ccc([N+](=O)[O-])cc1)c1c(O)nc[nH]c1=O | . | . | . | . | . | . | / | /
O=S(=O)(NCCN1CCN(S(=O)(=O)c2ccccc2F)CC1)c1ccccc1F | / | / | . | / | . | . | / | /
COCCN1Cc2cccc(C(=O)NCC3CCN(CC(C)C)C3)c2C1=O (configuration not stated) | . | . | . | . | . | . | / | /
COc1ccc(/C=C2/SC(=S)N(CCC(=O)N3CCN(C)CC3)C2=O)cc1 | . | . | . | . | . | . | / | /
COc1cc(NC(=O)COC(=O)c2ccccc2F)cc(OC)c1 | . | . | . | . | . | . | / | /
CCC1=[N+](CC(=O)c2ccc(C)cc2)CCn2c(C)ccc21 | . | . | . | . | . | . | 32.5 | .

High-throughput results deposited in PubChem by several laboratories.
